Measurements as given in the supplement of paper PMC10849652.
About 8,800 targets were measured; listed, in parts, are those with a hit and a random draw of the rest. About 0.5% of all pairs of compound and target were hits.

Assays:
Assay in all cases: log2 fold change, soluble protein after heating vs DMSO (PISA); higher = thermal stabilisation; K562 lysate, 10 uM; active = over 0.2 and 3.5 SD of the protein, either way, in both replicates (recomputed)
erlotinib = compound: C#Cc1cccc(Nc2ncnc3cc(OCCOC)c(OCCOC)cc23)c1 [erlotinib]
Procedure, shortened: (§1)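 To prepare the extract, K562 pellets were dounce-homogenised in PBS pH 7.4 with 1 mM MgCl2, giving crude material at 1 mg/mL protein. This was treated with 10 μM compound for 30 min, then heated in aliquots for 3 min over 48°C-58°C before pooling and addition of NP-40 to 0.5% at 4°C. Centrifugation at 21,000xg for 90 min left soluble protein in the supernatant, which TMTpro 16plex LC-MS/MS quantified with equalised channel sums. Results are log-two fold changes in thermal stability compared with solvent controls, from duplicates.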

[1] = compound: C/C(=N\NC(=O)C1=CC(=CC=C1)S(=O)(=O)N2CCOCC2)/C3=C(C=CC(=C3)Cl)O
Procedure, shortened: as §1

[2] = compound: C1=CC(=CC=C1C2=NC3=C(N2)C=C(C=C3)C(=O)N)OC4=CC=C(C=C4)Cl
Procedure, shortened: as §1

[3] = compound: C1=CC2=C(C=CC(=C2)/C=C\3/C(=O)NC(=NCC4=CC=CS4)S3)N=C1
Procedure, shortened: as §1

[4] = compound: C1=CC2=NC=CN=C2C=C1/C=C/3\C(=O)NC(=O)S3
Procedure, shortened: as §1

[5] = compound: C1=CC=C(C=C1)C2=NC(=C(N2)C3=CC=NC=C3)C4=CC(=C(C=C4)Cl)O
Procedure, shortened: as §1

[6] = compound: C1=CC=C2C(=C1)C3=NNC4=CC=CC(=C43)C2=O
Procedure, shortened: as §1

[7] = compound: C1CCN(C1)C(=O)NC2=CC=CC(=C2)NC3=NC=C(C(=N3)NCCC4=CN=CN4)Br
Procedure, shortened: as §1

[8] = compound: C1CN(CCC1(CC2=CC=C(C=C2)Cl)N)C3=NC=NC4=C3C=CN4
Procedure, shortened: as §1

IRAK-1-4 Inhibitor I = compound: C1COCCN1CCN2C3=CC=CC=C3N=C2NC(=O)C4=CC(=CC=C4)[N+](=O)[O-] [IRAK-1-4 Inhibitor I]
Procedure, shortened: as §1

ibrutinib = compound: C=CC(=O)N1CCC[C@@H](n2nc(-c3ccc(Oc4ccccc4)cc3)c3c(N)ncnc32)C1 [ibrutinib]
Procedure, shortened: as §1

[9] = compound: CC(=O)c1cnc2ccc(-c3cc(Cl)c(O)c(Cl)c3)nc2c1N[C@H]1CC[C@H](CN(C)C)CC1
Procedure, shortened: as §1

ralimetinib = compound: CC(C)(C)Cn1c(N)nc2ccc(-c3[nH]c(C(C)(C)C)nc3-c3ccc(F)cc3)nc21 [ralimetinib]
Procedure, shortened: as §1

[10] = compound: CC(C)(O)CC(=O)NCCn1ccc2ncnc(Nc3ccc(Oc4cccc(C(F)(F)F)c4)c(Cl)c3)c21
Procedure, shortened: as §1

[11] = compound: CC(C)C1=C2N=C(C=C(N2N=C1)NCC3=CC=CC=C3)NCCCCCCN
Procedure, shortened: as §1

[12] = compound: CC1=C(C(CC(=O)N1)C2=CC=C(C=C2)C(F)(F)F)C(=O)NC3=C(C=C4C(=C3)C=NN4)F
Procedure, shortened: as §1

[13] = compound: CC1=C(C2=C(C=C1)C(=O)C3=CC=CC=C3N2CCCN)C
Procedure, shortened: as §1

[14] = compound: CC1=C(C=C(C=C1)NC(=O)C2=CC(=CC=C2)C(C)(C)C#N)NC3=CC4=C(C=C3)N=CN(C4=O)C
Procedure, shortened: as §1

[15] = compound: CC1=C(C=C(C=C1)NC(=O)C2=CC(=CC=C2)N(C)C)NC(=O)C3=CC=C(C=C3)O
Procedure, shortened: as §1

[16] = compound: CC1=CC=C(C=C1)SC2=C3C=C(SC3=CN=C2)C(=O)N
Procedure, shortened: as §1

Measured: log2 fold change

PGPEP1 (UniProt Q9NXJ5)
UniProt Q9NXJ5, sequence (Q9NXJ5 whole entry, looked up): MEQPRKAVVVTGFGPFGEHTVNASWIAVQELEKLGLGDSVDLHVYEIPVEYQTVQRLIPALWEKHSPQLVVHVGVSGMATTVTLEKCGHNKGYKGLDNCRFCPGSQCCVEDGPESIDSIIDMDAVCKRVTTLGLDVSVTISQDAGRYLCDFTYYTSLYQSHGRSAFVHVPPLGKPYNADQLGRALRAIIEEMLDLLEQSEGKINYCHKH
inactive: erlotinib -0.003 | [1] 0.102 | [2] -0.053 | [3] -0.046 | [4] 0.013 | [5] 0.014 | [6] -0.018 | [7] -0.059 | [8] 0.001 | IRAK-1-4 Inhibitor I -0.003 | ibrutinib -0.051 | [9] 0.02 | ralimetinib -0.013 | [10] 0.013 | [11] 0.043 | [12] -0.078 | [13] 0.015 | [14] 0.123 | [15] -0.034 | [16] -0.053

PRKD2 isoform 3 (UniProt Q9BZL6)
inactive: erlotinib 0.085 | [1] -0.047 | [2] 0.031 | [3] -0.112 | [4] 0.028 | [5] 0.014 | [6] -0.037 | [7] -0.175 | [8] -0.009 | IRAK-1-4 Inhibitor I 0.021 | ibrutinib 0.026 | [9] -0.065 | ralimetinib 0.019 | [10] -0.122 | [11] 0.045 | [12] 0.04 | [13] -0.111 | [14] -0.034 | [15] 0.046 | [16] 0.007

PRMT8 (UniProt Q9NR22)
UniProt Q9NR22, sequence (Q9NR22 whole entry, looked up): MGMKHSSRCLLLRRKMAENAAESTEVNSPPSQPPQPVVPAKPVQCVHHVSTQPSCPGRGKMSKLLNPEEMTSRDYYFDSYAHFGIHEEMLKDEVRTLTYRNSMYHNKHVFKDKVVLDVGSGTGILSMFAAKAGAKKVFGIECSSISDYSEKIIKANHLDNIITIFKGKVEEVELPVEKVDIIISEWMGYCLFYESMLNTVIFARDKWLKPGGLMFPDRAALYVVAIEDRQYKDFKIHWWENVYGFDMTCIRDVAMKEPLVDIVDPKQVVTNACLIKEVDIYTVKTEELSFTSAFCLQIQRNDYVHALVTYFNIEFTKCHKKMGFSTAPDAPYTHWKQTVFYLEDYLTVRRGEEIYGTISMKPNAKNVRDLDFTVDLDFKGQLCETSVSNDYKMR
inactive: erlotinib 0.01 | [1] -0.003 | [2] 0.009 | [3] -0.046 | [4] -0.015 | [5] 0.024 | [6] -0.031 | [7] -0.012 | [8] 0.013 | IRAK-1-4 Inhibitor I 0.024 | ibrutinib -0.073 | [9] -0.012 | ralimetinib 0.036 | [10] -0.018 | [11] 0.003 | [12] -0.028 | [13] 0.009 | [14] 0.032 | [15] 0.002 | [16] 0.007

PSTPIP2 (UniProt Q9H939)
UniProt Q9H939, sequence (Q9H939 whole entry, looked up): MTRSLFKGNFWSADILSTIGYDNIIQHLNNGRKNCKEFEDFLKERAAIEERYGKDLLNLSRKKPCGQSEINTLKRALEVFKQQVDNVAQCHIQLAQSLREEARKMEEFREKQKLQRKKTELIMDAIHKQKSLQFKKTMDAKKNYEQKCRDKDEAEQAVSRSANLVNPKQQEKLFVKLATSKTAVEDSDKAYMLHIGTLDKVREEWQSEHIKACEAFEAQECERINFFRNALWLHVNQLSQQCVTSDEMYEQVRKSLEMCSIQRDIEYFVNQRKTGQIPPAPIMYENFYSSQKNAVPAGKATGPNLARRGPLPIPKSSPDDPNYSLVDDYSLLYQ
inactive: erlotinib 0.002 | [1] 0.05 | [2] -0.028 | [3] 0.055 | [4] -0.031 | [5] -0.003 | [6] -0.122 | [7] 0.01 | [8] 0.005 | IRAK-1-4 Inhibitor I 0.009 | ibrutinib -0.019 | [9] -0.037 | ralimetinib -0.024 | [10] 0.012 | [11] 0.001 | [12] -0.049 | [13] -0.037 | [14] 0.022 | [15] -0.001 | [16] -0.034

PDIA4 (UniProt P13667)
UniProt P13667, sequence (P13667 whole entry, looked up): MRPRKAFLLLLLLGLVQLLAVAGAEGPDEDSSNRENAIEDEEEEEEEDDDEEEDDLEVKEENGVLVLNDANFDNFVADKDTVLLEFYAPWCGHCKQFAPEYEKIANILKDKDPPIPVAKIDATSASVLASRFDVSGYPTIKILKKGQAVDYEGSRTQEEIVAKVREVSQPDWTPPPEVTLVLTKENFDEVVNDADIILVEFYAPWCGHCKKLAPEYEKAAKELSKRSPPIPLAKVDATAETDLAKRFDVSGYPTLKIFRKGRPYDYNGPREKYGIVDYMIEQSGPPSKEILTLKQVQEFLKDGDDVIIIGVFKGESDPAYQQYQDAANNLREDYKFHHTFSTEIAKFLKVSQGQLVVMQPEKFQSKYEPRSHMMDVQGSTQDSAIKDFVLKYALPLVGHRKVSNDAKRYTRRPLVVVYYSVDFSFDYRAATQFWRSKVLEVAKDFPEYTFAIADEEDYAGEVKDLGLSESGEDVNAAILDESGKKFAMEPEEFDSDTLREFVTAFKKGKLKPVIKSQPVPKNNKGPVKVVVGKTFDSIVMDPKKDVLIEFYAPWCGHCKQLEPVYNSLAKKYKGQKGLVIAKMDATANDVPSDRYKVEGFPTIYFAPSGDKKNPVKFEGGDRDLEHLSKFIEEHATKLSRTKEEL
inactive: erlotinib -0.011 | [1] 0.062 | [2] 0.005 | [3] -0.017 | [4] -0.008 | [5] 0.006 | [6] 0 | [7] 0.04 | [8] 0.007 | IRAK-1-4 Inhibitor I -0.001 | ibrutinib 0.006 | [9] -0.008 | ralimetinib -0.016 | [10] 0.011 | [11] 0.001 | [12] -0.01 | [13] 0.021 | [14] -0.038 | [15] 0.011 | [16] 0.007

PIK3C3 (UniProt Q8NEB9)
UniProt Q8NEB9, sequence (Q8NEB9 whole entry, looked up): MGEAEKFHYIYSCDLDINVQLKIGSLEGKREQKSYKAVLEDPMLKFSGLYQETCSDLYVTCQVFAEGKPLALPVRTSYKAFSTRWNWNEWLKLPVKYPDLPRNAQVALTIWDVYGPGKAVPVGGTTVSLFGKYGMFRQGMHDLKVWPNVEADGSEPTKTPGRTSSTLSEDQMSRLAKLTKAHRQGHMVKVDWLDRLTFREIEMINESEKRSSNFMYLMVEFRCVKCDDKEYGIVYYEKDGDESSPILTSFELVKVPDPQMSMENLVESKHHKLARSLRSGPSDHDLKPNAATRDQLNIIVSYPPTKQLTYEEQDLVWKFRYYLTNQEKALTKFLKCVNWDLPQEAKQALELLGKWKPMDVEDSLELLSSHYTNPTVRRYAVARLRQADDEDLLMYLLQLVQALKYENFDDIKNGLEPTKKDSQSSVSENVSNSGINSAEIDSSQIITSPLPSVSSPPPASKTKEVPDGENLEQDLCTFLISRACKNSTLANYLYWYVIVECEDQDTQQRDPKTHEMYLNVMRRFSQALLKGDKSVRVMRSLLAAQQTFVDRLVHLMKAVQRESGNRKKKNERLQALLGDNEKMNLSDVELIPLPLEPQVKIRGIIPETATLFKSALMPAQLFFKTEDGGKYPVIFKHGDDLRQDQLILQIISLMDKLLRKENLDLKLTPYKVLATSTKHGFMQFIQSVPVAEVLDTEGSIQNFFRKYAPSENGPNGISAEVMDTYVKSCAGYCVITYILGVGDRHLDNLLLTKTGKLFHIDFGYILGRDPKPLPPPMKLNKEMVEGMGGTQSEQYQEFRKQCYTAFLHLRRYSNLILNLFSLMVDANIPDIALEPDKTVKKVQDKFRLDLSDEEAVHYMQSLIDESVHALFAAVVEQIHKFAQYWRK
inactive: erlotinib 0.014 | [1] -0.059 | [2] 0.004 | [3] 0.017 | [4] 0.025 | [5] 0.009 | [6] 0.053 | [7] -0.084 | [8] 0.015 | IRAK-1-4 Inhibitor I 0.081 | ibrutinib -0.056 | [9] -0.021 | ralimetinib -0.023 | [10] -0.096 | [11] 0.015 | [12] -0.032 | [13] -0.015 | [14] -0.002 | [15] -0.011 | [16] -0.056

PTGES2 (UniProt Q9H7Z7)
UniProt Q9H7Z7, sequence (Q9H7Z7 whole entry, looked up): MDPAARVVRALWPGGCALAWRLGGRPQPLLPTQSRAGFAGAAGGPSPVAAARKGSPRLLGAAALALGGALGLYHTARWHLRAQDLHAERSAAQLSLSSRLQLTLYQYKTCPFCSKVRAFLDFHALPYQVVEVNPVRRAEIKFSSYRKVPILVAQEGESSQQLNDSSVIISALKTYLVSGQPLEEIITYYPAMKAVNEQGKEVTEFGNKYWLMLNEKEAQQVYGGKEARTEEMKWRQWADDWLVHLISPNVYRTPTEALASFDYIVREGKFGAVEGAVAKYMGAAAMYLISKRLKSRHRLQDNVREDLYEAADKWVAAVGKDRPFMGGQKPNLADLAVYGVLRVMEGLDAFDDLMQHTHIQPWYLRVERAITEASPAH
inactive: erlotinib 0.008 | [1] 0.056 | [2] -0.133 | [3] 0.066 | [4] -0.054 | [5] 0.174 | [6] 0.162 | [7] 0.028 | [8] -0.023 | IRAK-1-4 Inhibitor I 0.161 | ibrutinib -0.035 | [9] -0.092 | ralimetinib -0.004 | [10] 0.167 | [11] 0.132 | [12] -0.029 | [13] -0.002 | [14] 0.001 | [15] -0.082 | [16] 0.036

PRKCD (UniProt Q05655)
UniProt Q05655, sequence (Q05655 whole entry, looked up): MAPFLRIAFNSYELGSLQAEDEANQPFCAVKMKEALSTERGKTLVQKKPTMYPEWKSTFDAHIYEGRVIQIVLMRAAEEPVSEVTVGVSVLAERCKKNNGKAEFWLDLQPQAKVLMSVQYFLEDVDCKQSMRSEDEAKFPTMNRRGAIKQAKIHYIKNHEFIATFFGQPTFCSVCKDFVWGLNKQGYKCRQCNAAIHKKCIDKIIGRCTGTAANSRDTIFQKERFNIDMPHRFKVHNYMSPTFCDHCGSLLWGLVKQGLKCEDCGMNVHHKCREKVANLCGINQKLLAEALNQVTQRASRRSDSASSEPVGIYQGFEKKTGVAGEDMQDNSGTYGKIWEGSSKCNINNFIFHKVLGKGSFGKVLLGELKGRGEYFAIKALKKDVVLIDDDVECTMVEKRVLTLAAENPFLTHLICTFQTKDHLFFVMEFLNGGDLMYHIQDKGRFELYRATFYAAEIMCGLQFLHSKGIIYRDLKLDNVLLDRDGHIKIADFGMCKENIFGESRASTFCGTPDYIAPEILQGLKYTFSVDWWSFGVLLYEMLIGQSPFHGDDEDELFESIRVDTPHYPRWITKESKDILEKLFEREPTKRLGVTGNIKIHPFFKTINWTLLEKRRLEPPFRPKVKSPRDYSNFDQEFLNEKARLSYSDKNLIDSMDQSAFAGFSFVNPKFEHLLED
inactive: erlotinib -0.041 | [1] 0.016 | [2] -0.035 | [3] -0.047 | [4] -0.01 | [5] 0.006 | [6] -0.023 | [7] -0.069 | [8] 0.019 | IRAK-1-4 Inhibitor I 0.013 | ibrutinib 0.021 | [9] 0.162 | ralimetinib 0.01 | [10] -0.005 | [11] 0.006 | [12] 0.027 | [13] -0.012 | [14] -0.004 | [15] 0.038 | [16] 0.04

PPT2 isoform 3 (UniProt Q9UMR5)
UniProt Q9UMR5, sequence (Q9UMR5 whole entry, looked up): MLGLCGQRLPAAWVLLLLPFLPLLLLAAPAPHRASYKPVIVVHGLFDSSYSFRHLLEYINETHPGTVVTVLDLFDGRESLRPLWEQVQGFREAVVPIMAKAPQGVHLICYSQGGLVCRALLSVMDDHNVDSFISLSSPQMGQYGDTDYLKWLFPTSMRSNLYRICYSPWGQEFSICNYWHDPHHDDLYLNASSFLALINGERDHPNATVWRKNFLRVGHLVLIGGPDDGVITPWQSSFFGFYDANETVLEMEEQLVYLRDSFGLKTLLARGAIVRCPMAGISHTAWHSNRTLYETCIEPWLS
inactive: erlotinib 0.038 | [1] -0.113 | [2] 0.001 | [3] 0.014 | [4] -0.012 | [5] -0.057 | [6] 0.042 | [7] 0.01 | [8] 0.043 | IRAK-1-4 Inhibitor I 0.122 | ibrutinib 0.03 | [9] 0.068 | ralimetinib -0.001 | [10] -0.022 | [11] -0.019 | [12] -0.026 | [13] 0.002 | [14] -0.038 | [15] -0.015 | [16] -0.013

PHACTR4 isoform 2 (UniProt Q8IZ21)
UniProt Q8IZ21, sequence (Q8IZ21 whole entry, looked up): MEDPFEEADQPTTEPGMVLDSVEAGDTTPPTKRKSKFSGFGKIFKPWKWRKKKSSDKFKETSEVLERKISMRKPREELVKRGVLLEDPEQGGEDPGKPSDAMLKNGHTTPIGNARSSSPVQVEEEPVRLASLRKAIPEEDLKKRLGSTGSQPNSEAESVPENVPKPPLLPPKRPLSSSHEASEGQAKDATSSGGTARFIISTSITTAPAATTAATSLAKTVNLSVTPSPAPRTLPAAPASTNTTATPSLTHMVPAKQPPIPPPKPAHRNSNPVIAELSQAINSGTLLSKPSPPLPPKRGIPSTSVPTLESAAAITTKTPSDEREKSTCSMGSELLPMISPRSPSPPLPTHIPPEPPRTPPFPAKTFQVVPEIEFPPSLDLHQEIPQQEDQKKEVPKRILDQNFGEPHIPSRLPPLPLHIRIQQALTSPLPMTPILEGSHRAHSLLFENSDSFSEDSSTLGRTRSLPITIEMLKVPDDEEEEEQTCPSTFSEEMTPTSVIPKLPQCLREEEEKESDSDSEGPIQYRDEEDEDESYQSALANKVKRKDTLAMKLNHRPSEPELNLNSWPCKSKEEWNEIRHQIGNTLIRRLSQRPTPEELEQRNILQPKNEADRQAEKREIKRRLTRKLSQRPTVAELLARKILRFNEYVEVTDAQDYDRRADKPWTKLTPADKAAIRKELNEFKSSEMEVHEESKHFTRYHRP
inactive: erlotinib 0.003 | [1] -0.02 | [2] 0.012 | [3] -0.004 | [4] -0.021 | [5] 0.021 | [6] 0.013 | [7] -0.017 | [8] 0.052 | IRAK-1-4 Inhibitor I 0.011 | ibrutinib -0.009 | [9] -0.005 | ralimetinib -0.009 | [10] -0.047 | [11] -0.019 | [12] 0.025 | [13] -0.028 | [14] 0.021 | [15] -0.016 | [16] -0.01

PRKCSH isoform 2 (UniProt P14314)
inactive: erlotinib 0.038 | [1] -0.107 | [2] 0.084 | [3] 0.024 | [4] 0.001 | [5] -0.054 | [6] -0.011 | [7] -0.009 | [8] 0.015 | IRAK-1-4 Inhibitor I 0.001 | ibrutinib -0.125 | [9] 0.069 | ralimetinib 0.012 | [10] -0.142 | [11] -0.004 | [12] 0.04 | [13] -0.017 | [14] 0.131 | [15] 0.132 | [16] -0.045

PIK3R2 (UniProt O00459)
inactive: erlotinib -0.022 | [1] -0.02 | [2] -0.008 | [3] 0.097 | [4] 0.251 | [5] -0.09 | [6] 0.047 | [7] 0.068 | [8] -0.059 | IRAK-1-4 Inhibitor I -0.01 | ibrutinib -0.041 | [9] 0.242 | ralimetinib 0.11 | [10] 0.029 | [11] -0.028 | [12] 0.008 | [13] 0.01 | [14] 0 | [15] 0.07 | [16] 0.019

PTPN7 isoform 3 (UniProt P35236)
inactive: erlotinib 0.032 | [1] -0.002 | [2] -0.028 | [3] -0.06 | [4] -0.026 | [5] -0.008 | [6] -0.03 | [7] 0.009 | [8] 0.045 | IRAK-1-4 Inhibitor I 0.021 | ibrutinib 0.018 | [9] 0.027 | ralimetinib 0.066 | [10] -0.021 | [11] -0.044 | [12] -0.023 | [13] -0.053 | [14] -0.07 | [15] 0.005 | [16] 0.032

PI4K2A (UniProt Q9BTU6)
inactive: erlotinib -0.013 | [1] -0.005 | [2] -0.041 | [3] 0.021 | [4] -0.003 | [5] 0.02 | [6] 0.063 | [7] 0.002 | [8] 0.058 | IRAK-1-4 Inhibitor I 0.003 | ibrutinib -0.017 | [9] 0.044 | ralimetinib 0.002 | [10] -0.037 | [11] -0.006 | [12] -0.028 | [13] 0.028 | [14] -0.06 | [15] 0 | [16] -0.009

POMP (UniProt Q9Y244)
UniProt Q9Y244, sequence (Q9Y244 whole entry, looked up): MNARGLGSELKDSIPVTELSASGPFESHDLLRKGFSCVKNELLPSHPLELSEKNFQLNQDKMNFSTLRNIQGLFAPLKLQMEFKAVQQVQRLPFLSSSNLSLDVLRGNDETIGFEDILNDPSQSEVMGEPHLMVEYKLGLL
inactive: erlotinib 0.058 | [1] -0.022 | [2] -0.001 | [3] 0.05 | [4] -0.003 | [5] -0.024 | [6] -0.08 | [7] -0.099 | [8] 0.048 | IRAK-1-4 Inhibitor I -0.023 | ibrutinib -0.025 | [9] -0.043 | ralimetinib -0.001 | [10] -0.033 | [11] -0.013 | [12] 0.016 | [13] -0.09 | [14] 0.048 | [15] 0.027 | [16] -0.001

PRPH isoform 2 (UniProt P41219)
inactive: erlotinib -0.007 | [1] 0.042 | [2] -0.025 | [3] -0.032 | [4] 0.066 | [5] -0.001 | [6] -0.114 | [7] 0.072 | [8] -0.005 | IRAK-1-4 Inhibitor I -0.011 | ibrutinib -0.099 | [9] 0.054 | ralimetinib 0.009 | [10] 0.067 | [11] 0.074 | [12] 0.002 | [13] 0.007 | [14] -0.064 | [15] 0.023 | [16] -0.011
